Counter-ions that a name gives are not always drawn. ± gives the standard deviation of the averaged measurements.
What was measured:
[1] = system: Saccharomyces cerevisiae BY4741 SeMeCo community; assay: z-score of prototroph abundance vs DMSO median; higher = larger share of this subpopulation than in DMSO controls; conditions: 10 µM; 24 h; SM minimal medium; subpopulation (auxotrophy): Prototroph
Procedure, shortened: (§1)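 A Saccharomyces cerevisiae BY4741 community carried four plasmids, each restoring one auxotrophy and encoding a distinct fluorescent protein. It was pre-grown overnight to OD600 1.0, diluted to 0.3, and 70 µl was added to 384-well plates acoustically predosed with library drugs (10 µM final), then grown 24 h in minimal SM medium. Cells were paraformaldehyde-fixed and imaged by automated confocal microscopy, with single-auxotroph fluorescent strains setting thresholds and autofluorescence correction. Each subpopulation's abundance was scored as a z-score against the vehicle-well median.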

[2] = system: Saccharomyces cerevisiae BY4741 SeMeCo community; assay: z-score of subpopulation abundance vs DMSO median, subpopulation auxotrophic for M; higher = larger share of this subpopulation than in DMSO controls; conditions: 10 µM; 24 h; SM minimal medium; subpopulation (auxotrophy): M
Procedure, shortened: as §1

[3] = system: Saccharomyces cerevisiae BY4741 SeMeCo community; assay: z-score of subpopulation abundance vs DMSO median, subpopulation auxotrophic for L; higher = larger share of this subpopulation than in DMSO controls; conditions: 10 µM; 24 h; SM minimal medium; subpopulation (auxotrophy): L
Procedure, shortened: as §1

[4] = system: Saccharomyces cerevisiae BY4741 SeMeCo community; assay: z-score of subpopulation abundance vs DMSO median, subpopulation auxotrophic for H; higher = larger share of this subpopulation than in DMSO controls; conditions: 10 µM; 24 h; SM minimal medium; subpopulation (auxotrophy): H
Procedure, shortened: as §1

[5] = system: Saccharomyces cerevisiae BY4741 SeMeCo community; assay: z-score of subpopulation abundance vs DMSO median, subpopulation auxotrophic for LU; higher = larger share of this subpopulation than in DMSO controls; conditions: 10 µM; 24 h; SM minimal medium; subpopulation (auxotrophy): LU
Procedure, shortened: as §1

[6] = system: Saccharomyces cerevisiae BY4741 SeMeCo community; assay: z-score of subpopulation abundance vs DMSO median, subpopulation auxotrophic for LM; higher = larger share of this subpopulation than in DMSO controls; conditions: 10 µM; 24 h; SM minimal medium; subpopulation (auxotrophy): LM
Procedure, shortened: as §1

[7] = system: Saccharomyces cerevisiae BY4741 SeMeCo community; assay: z-score of subpopulation abundance vs DMSO median, subpopulation auxotrophic for HU; higher = larger share of this subpopulation than in DMSO controls; conditions: 10 µM; 24 h; SM minimal medium; subpopulation (auxotrophy): HU
Procedure, shortened: as §1

[8] = system: Saccharomyces cerevisiae BY4741 SeMeCo community; assay: z-score of subpopulation abundance vs DMSO median, subpopulation auxotrophic for UM; higher = larger share of this subpopulation than in DMSO controls; conditions: 10 µM; 24 h; SM minimal medium; subpopulation (auxotrophy): UM
Procedure, shortened: as §1

[9] = system: Saccharomyces cerevisiae BY4741 SeMeCo community; assay: z-score of subpopulation abundance vs DMSO median, subpopulation auxotrophic for HLU; higher = larger share of this subpopulation than in DMSO controls; conditions: 10 µM; 24 h; SM minimal medium; subpopulation (auxotrophy): HLU
Procedure, shortened: as §1

[10] = system: Saccharomyces cerevisiae BY4741 SeMeCo community; assay: z-score of subpopulation abundance vs DMSO median, subpopulation auxotrophic for HLM; higher = larger share of this subpopulation than in DMSO controls; conditions: 10 µM; 24 h; SM minimal medium; subpopulation (auxotrophy): HLM
Procedure, shortened: as §1

[11] = system: Saccharomyces cerevisiae BY4741 SeMeCo community; assay: z-score of subpopulation abundance vs DMSO median, subpopulation auxotrophic for HUM; higher = larger share of this subpopulation than in DMSO controls; conditions: 10 µM; 24 h; SM minimal medium; subpopulation (auxotrophy): HUM
Procedure, shortened: as §1

[12] = system: Saccharomyces cerevisiae BY4741 SeMeCo community; assay: z-score of subpopulation abundance vs DMSO median, subpopulation auxotrophic for LUM; higher = larger share of this subpopulation than in DMSO controls; conditions: 10 µM; 24 h; SM minimal medium; subpopulation (auxotrophy): LUM
Procedure, shortened: as §1

[13] = system: Saccharomyces cerevisiae BY4741 SeMeCo community; assay: z-score of subpopulation abundance vs DMSO median, subpopulation auxotrophic for HLUM; higher = larger share of this subpopulation than in DMSO controls; conditions: 10 µM; 24 h; SM minimal medium; subpopulation (auxotrophy): HLUM
Procedure, shortened: as §1

[14] = system: Saccharomyces cerevisiae BY4741 SeMeCo community; assay: z-score of subpopulation abundance vs DMSO median, subpopulation auxotrophic for U; higher = larger share of this subpopulation than in DMSO controls; conditions: 10 µM; 24 h; SM minimal medium; subpopulation (auxotrophy): U
Procedure, shortened: as §1

[15] = system: Saccharomyces cerevisiae BY4741 SeMeCo community; assay: z-score of subpopulation abundance vs DMSO median, subpopulation auxotrophic for HM; higher = larger share of this subpopulation than in DMSO controls; conditions: 10 µM; 24 h; SM minimal medium; subpopulation (auxotrophy): HM
Procedure, shortened: as §1

[16] = system: Saccharomyces cerevisiae BY4741 SeMeCo community; assay: z-score of subpopulation abundance vs DMSO median, subpopulation auxotrophic for HL; higher = larger share of this subpopulation than in DMSO controls; conditions: 10 µM; 24 h; SM minimal medium; subpopulation (auxotrophy): HL
Procedure, shortened: as §1

[17] = system: Saccharomyces cerevisiae BY4741 SeMeCo community; assay: mean cell size (pixel area) (pixels); higher = larger cells; conditions: 10 µM; 24 h; SM minimal medium
Procedure, shortened: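 Plates of 384 wells were acoustically predosed with drug at a final 10 µM in SM medium, and 70 µl of a Saccharomyces cerevisiae BY4741 preculture diluted from OD600 = 1.0 to OD600 = 0.3 was added for 24 h. The yeast formed a four-plasmid fluorescent community in which each plasmid complements one auxotrophy and carries a fluorescent marker. Fixed cells were imaged by automated confocal microscopy and analysed in Harmony for mean cell pixel area per well. Values are means of 3 replicates. Same SeMeCo high-content imaging drug screen: Selleck FDA-approved drugs at 10 µM, 24 h in SM medium, 384-well plates, 3 replicates.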

Compound | z-score of prototroph abundance [1] | z-score of subpopulation abundance [2] | z-score of subpopulation abundance [3] | z-score of subpopulation abundance [4] | z-score of subpopulation abundance [5] | z-score of subpopulation abundance [6] | z-score of subpopulation abundance [7] | z-score of subpopulation abundance [8] | z-score of subpopulation abundance [9] | z-score of subpopulation abundance [10] | z-score of subpopulation abundance [11] | z-score of subpopulation abundance [12] | z-score of subpopulation abundance [13] | z-score of subpopulation abundance [14] | z-score of subpopulation abundance [15] | z-score of subpopulation abundance [16] | mean cell size [17]
CCOC(=O)C1=C(COCCN)NC(C)=C(C(=O)OC)C1c1ccccc1Cl (stereo not given) [Amlodipine Besylate] | 2.4 | 5.2 | 2.94 | 3.81 | -6.85 | 6.36 | -7.3 | -8.17 | -3.58 | 5.98 | -6.15 | -4.74 | -1.58 | – | – | – | –
Cc1c(C)c2c(c(C)c1O)CCC(C)(CCCC(C)CCCC(C)CCCC(C)C)O2 (stereo not given) [Vitamin E] | – | -0.6 | -0.8 | -0.89 | -0.31 | – | 0.51 | -0.04 | -1.19 | -1.72 | -0.31 | -0.41 | – | 0.13 | -1.28 | -1.01 | –
CCCCCCCCCC(=O)NC1C(Oc2c3cc4cc2Oc2ccc(cc2Cl)C(OC2OC(CO)C(O)C(O)C2NC(C)=O)C2NC(=O)C(NC(=O)C4NC(=O)C4NC(=O)C(Cc5ccc(c(Cl)c5)O3)NC(=O)C(N)c3ccc(O)c(c3)Oc3cc(O)cc4c3)c3ccc(O)c(c3)-c3c(OC4OC(CO)C(O)C(O)C4O)cc(O)cc3C(C(=O)O)NC2=O)OC(CO)C(O)C1O (stereo not given) [Teicoplanin] | – | 0.97 | -0.21 | 0.94 | 0.07 | 0.75 | 0.39 | 0.78 | -0.15 | -0.07 | 1.19 | – | -0.79 | -0.01 | 1.4 | 1.01 | –
CC(=O)OC1CC2(C)C(CC(O)C3C4(C)CCC(O)C(C)C4CCC32C)C1=C(CCC=C(C)C)C(=O)O (stereo not given) [Fusidine] | -1.01 | 0.14 | 2.4 | 2.59 | 1.02 | – | 0.13 | -0.42 | 1.57 | 1.22 | 0.82 | – | 0.71 | -1.39 | 1.19 | – | –
Nc1c2c(nc3ccccc13)CCCC2 [Tacrine hydrochloride hydrate] | -0.22 | 0.5 | -0.15 | -0.99 | 0.3 | 0.08 | -0.42 | – | 0.33 | 0.56 | 0.1 | 0.71 | – | 0 | -0.01 | – | –
COc1ccc(-c2nc3cc(C4=NNC(=O)CC4C)ccc3[nH]2)cc1 (stereo not given) [Pimobendan] | -0.89 | 0.83 | 1.93 | 0.76 | 0.46 | 1.71 | -0.28 | -0.05 | 1.42 | 0.33 | 0.52 | 1.6 | 1.6 | – | 0.78 | 0.79 | –
COc1ccc([C@@H]2Sc3ccccc3N(CCN(C)C)C(=O)[C@@H]2OC(C)=O)cc1 [Diltiazem HCl] | 0.76 | -0.12 | 0.4 | -0.4 | -0.4 | 0.01 | -0.1 | -0.21 | 0.03 | -0.37 | -0.36 | -0.24 | – | -0.19 | -0.74 | -0.78 | –
COc1nc2ccc(Br)cc2cc1[C@@H](c1ccccc1)[C@@](O)(CCN(C)C)c1cccc2ccccc12 [Bedaquiline fumarate] | -1.58 | -0.55 | -0.13 | 1.1 | 0.86 | 0.49 | – | 4.1 | 0.68 | -0.14 | – | – | 1.29 | 0.97 | 0.33 | 0.4 | 11.2 ± 0.16
CC(C)N1CCN(c2ccc(OCC3COC(Cn4cncn4)(c4ccc(Cl)cc4Cl)O3)cc2)CC1 (stereo not given) [Terconazole] | 1.34 | -1.43 | 0.04 | -0.38 | -0.65 | -0.49 | -0.58 | -0.8 | -0.59 | -0.59 | – | -0.86 | -0.55 | -0.27 | -1.2 | -0.76 | 12.1 ± 0.043
c1ccc(C2CN3CCSC3=N2)cc1 (stereo not given) [Tetramisole HCl] | 0.24 | -0.44 | 0.54 | -0.14 | -0.21 | 0.13 | 0.01 | 0.02 | 0.35 | -0.45 | – | 0.46 | – | -0.11 | -0.54 | – | 11.9 ± 0.12
Nc1c(Br)cc(Br)cc1CN[C@H]1CC[C@H](O)CC1 [Ambroxol HCl] | 1.21 | -0.93 | -1.26 | -0.09 | -0.9 | -0.43 | -1.1 | -0.8 | -0.39 | -0.5 | – | -1.08 | -0.43 | – | -1.17 | -0.86 | 12.1 ± 0.17
CCC(=O)NS(=O)(=O)c1ccc(-c2c(-c3ccccc3)noc2C)cc1 [Parecoxib Sodium] | -1.76 | 0.75 | 0.68 | 0.01 | 0.31 | 1 | 0.55 | – | 0.91 | 0.26 | – | 1.18 | 0.78 | 0.97 | 1.65 | 1.38 | 12.39 ± 0.068
Cc1nc(NC(=O)N2CCC[C@H]2C(N)=O)sc1-c1ccnc(C(C)(C)C(F)(F)F)c1 [Alpelisib (BYL719)] | -0.14 | -0.14 | -1.04 | 0.36 | 0.28 | -1.01 | 0.49 | 0.25 | -0.75 | -0.12 | – | -0.87 | -0.78 | – | 0.31 | -0.35 | 12.6 ± 0.23

— the supplement of paper PMC8975748
